Outcome and AC50 data for eight compounds are collected here from PubChem BioAssay (EPA / NIEHS).

Assay [1] in a line: ATG_NFI_CIS: Attagene CIS-FACTORIAL HepG2 Assay for human Nuclear Factor I (NFI) (AID 2282989). The settings on record: HepG2 cis-regulatory reporter, NFI response element transcription; actives raise or lower the signal. Summed up: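 After transient transfection of HepG2 with cis-promoter reporter constructs and 24 h dosing, RNA is reverse-transcribed, amplified, 6-FAM end-labelled and HpaI-digested before capillary analysis. Bidirectional curve fitting against DMSO.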

For assay [2], the target named is Myc proto-oncogene protein (Homo sapiens) (UniProt P01106). Description: ATG_Myc_CIS: Attagene CIS-FACTORIAL HepG2 Assay for human Myelocytomatosis (Myc) Proto-Oncogene Transcription Factor (AID 2282990). The settings on record: HepG2, Attagene cis-reporter transcription factor activity; actives raise or lower the signal. Summed up:
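Cells of the HepG2 human liver line bear multiple cis-driven reporter transcription units. Reporter mRNA after 24 h exposure is reverse-transcribed, amplified, labelled and resolved by capillary electrophoresis, with gain- or loss-of-signal fitting relative to DMSO.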

A short description of assay [3]: ATG_NF_kB_CIS: Attagene CIS-FACTORIAL HepG2 Assay for human Nuclear Factor Kappa B (NF-kB) (AID 2282991). As to conditions: HepG2 Attagene cis-factorial NF-kB reporter mRNA; actives raise or lower the signal. In short, it runs like this:
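Read-out: reporter transcript levels quantified by RT-PCR plus capillary electrophoresis of 6-FAM-labelled, HpaI-cut fragments. Transfected HepG2 cells, 24 h compound exposure, endogenous NF-kB-driven cis element; gain or loss scored versus DMSO.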

Assay [4] can be described thus: ATG_NRF2_ARE_CIS: Attagene CIS-FACTORIAL HepG2 Assay for human Nuclear Factor Erythroid 2 Related Factor 2 (NFR2) response to Antioxidant Response Elements (ARE) (AID 2282992). The settings on record: HepG2 Attagene ARE/NRF2 reporter, transcription factor activity; actives raise or lower the signal. Summed up:
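Readout: reporter mRNA quantified by RT-PCR plus FAM-labelled primer extension, HpaI digestion and capillary electrophoresis, 24 h after dosing transfected HepG2 cells. Gain or loss of signal is fitted bidirectionally against DMSO baseline.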

The nature of assay [5]: ATG_Oct_MLP_CIS: Attagene CIS-FACTORIAL HepG2 Assay for human Octamer-Binding Transcription Factor (Oct) (AID 2282993). The settings on record: HepG2 Attagene cis-factorial Oct reporter, mRNA; actives raise or lower the signal. In short, it runs like this:
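Cells of the HepG2 line express promoter-controlled reporter sequences whose mRNA levels, after 24 h treatment, are measured by RT-PCR and capillary electrophoresis. Increases and decreases are scored relative to DMSO.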

Assay [6] deals with Cellular tumor antigen p53 (Homo sapiens) (UniProt P04637). The assay can be described thus: ATG_p53_CIS: Attagene CIS-FACTORIAL HepG2 Assay for human p53 Transcription Factor (AID 2282994). As to conditions: HepG2 p53 cis-element reporter, Attagene mRNA; actives raise or lower the signal. Summed up: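 Read-out: reporter mRNA by RT-PCR plus capillary electrophoresis with fluorescence detection. Human HepG2 liver cells carried transfected multi-reporter cis-element constructs, dosed 24 h. Gain or loss of signal fitted bidirectionally against DMSO control.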

Assay [7] has as its target human Retinoic Acid Receptor beta (RARb), RARB (gene 5915) (UniProt P10826). Description: ATG_RARb_TRANS: Attagene TRANS-FACTORIAL HepG2 Assay for human Retinoic Acid Receptor beta (AID 2283004; active = hit-call score of the fitted dose curve at least 0.9, where 1 is the maximum). In short, it runs like this: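 Transient transfection of HepG2 with multiple reporter units → chemical dosing, 24 h → total RNA isolation → RT with oligo(dT) → reporter-specific PCR, 6-FAM primer extension, HpaI digest → capillary electrophoresis. Positive direction vs DMSO control.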

In assay [8] the target is Retinoic acid receptor alpha (Homo sapiens) (UniProt P10276). Description: ATG_RARa_TRANS: Attagene TRANS-FACTORIAL HepG2 Assay for human Retinoic Acid Receptor alpha (RARa) (AID 2283005; active = hit-call score of the fitted dose curve at least 0.9, where 1 is the maximum). Summed up:
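Reporter transcripts, measured by RT-PCR with fluorescent labeling and capillary electrophoresis after 24 h dosing, reflect activity of an exogenous human RARa–GAL4 fusion in transiently transfected HepG2. Fitted for increase relative to DMSO.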

Assay [9] concerns the target human Retinoic Acid Receptor gamma (RARg), RARG (gene 5916) (UniProt P13631). The assay can be described thus: ATG_RARg_TRANS: Attagene TRANS-FACTORIAL HepG2 Assay for human Retinoic Acid Receptor gamma (RARg) (AID 2283009; active = hit-call score of the fitted dose curve at least 0.9, where 1 is the maximum). Summed up:
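Transactivation of exogenous RARg-Gal4 fusion measured as reporter transcript induction after 24 h in transfected HepG2 cells. RNA reverse-transcribed, amplified, fluorescently labeled and resolved by capillary electrophoresis; increase relative to DMSO.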

Assay [10] has as its target human RAR-related Orphan Receptor beta (RORb), RORB (gene 6096) (UniProt Q92753). The assay can be described thus: ATG_RORb_TRANS: Attagene TRANS-FACTORIAL HepG2 Assay for human RAR-related Orphan Receptor beta (RORb) (AID 2283010; active = hit-call score of the fitted dose curve at least 0.9, where 1 is the maximum). In short, it runs like this:
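Read-out is reporter mRNA induction, quantified by RT-PCR with fluorescent capillary electrophoresis, 24 h post-dose in transiently transfected HepG2 expressing exogenous NR-Gal4 chimera. Activity fitted upward versus DMSO.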

Assay [11] deals with human Peroxisome Proliferator-activated Receptor delta (PPARd), PPARD (gene 5467) (UniProt Q03181). Description: ATG_PPARd_TRANS: Attagene TRANS-FACTORIAL HepG2 Assay for human Peroxisome Proliferator-activated Receptor delta (PPARd) (AID 2283002; active = hit-call score of the fitted dose curve at least 0.9, where 1 is the maximum). Summed up:
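Cell-based TRANS reporter: HepG2, transient MRTU transfection, 24 h exposure. Readout = reporter mRNA (RT-PCR/CE, 6-FAM). Gain-of-signal fit vs DMSO control.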

The target in assay [12] is human Peroxisome Proliferator-activated Receptor alpha (PPARa), PPARA (gene 5465) (UniProt Q07869). The assay can be described thus: ATG_PPARa_TRANS: Attagene TRANS-FACTORIAL HepG2 Assay for human Peroxisome Proliferator-activated Receptor alpha (PPARa) (AID 2283001; active = hit-call score of the fitted dose curve at least 0.9, where 1 is the maximum). Summed up:
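Reporter transcripts quantified by RT-PCR plus capillary electrophoresis after 24 h treatment, fitted upward relative to DMSO. Cells: human HepG2 transiently carrying multiple GAL4-UAS reporter units driven by NR-Gal4 chimeras.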

Assay [13] concerns the target Peroxisome proliferator-activated receptor gamma (Homo sapiens) (UniProt P37231). Description: ATG_PPARg_TRANS: Attagene TRANS-FACTORIAL HepG2 Assay for human Peroxisome Proliferator-activated Receptor-gamma (PPARg) (AID 2283007; active = hit-call score of the fitted dose curve at least 0.9, where 1 is the maximum). In short, it runs like this: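 Read-out: reporter mRNA induction, detected by fluorescence after RT-PCR and capillary electrophoresis. Transiently transfected human HepG2 liver cells carrying a chimeric NR-Gal4 construct were dosed for 24 h; activity was fitted upward relative to DMSO.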

The target of assay [14] is Nuclear receptor subfamily 1 group I member 2 (Homo sapiens) (UniProt O75469). The assay can be described thus: ATG_PXR_TRANS: Attagene TRANS-FACTORIAL HepG2 Assay for human Pregnane X Receptor (PXR) (AID 2283008; active = hit-call score of the fitted dose curve at least 0.9, where 1 is the maximum). Summed up:
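Trans-factorial format: exogenous NR-Gal4 fusion activity, not endogenous factor, in transfected human HepG2 liver cells. After 24 h dosing, RNA isolated, reverse-transcribed, amplified and resolved by capillary electrophoresis; induction scored versus DMSO.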

The nature of assay [15]: BSK_3C_TissueFactor: BioMAP Diversity Plus: 3C Assay for Tissue Factor Biomarker Activity (AID 2282997). The settings on record: BioMAP 3C HUVEC, tissue factor biomarker readout; actives raise or lower the signal. In short, it runs like this: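 After a 24 h chemical exposure of primary human umbilical vein endothelial cells, Tissue Factor levels were quantified by ELISA.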

The nature of assay [16]: BSK_3C_uPAR: BioMAP Diversity Plus: 3C Assay for Urokinase-type plasminogen activator receptor (uPAR) Biomarker Activity (AID 2282998). The settings on record: BioMAP 3C HUVEC, uPAR biomarker ELISA; actives raise or lower the signal. In short, it runs like this:
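Endothelial primary cells of human umbilical vein origin received test chemical; 24 h later uPAR was assayed by ELISA. Fitting was bidirectional, DMSO as negative control.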

The nature of assay [17]: BSK_3C_VCAM1: BioMAP Diversity Plus: 3C Assay for Vascular cell adhesion molecule 1 (VCAM1) Biomarker Activity (AID 2282999). As to conditions: BioMAP 3C HUVEC, VCAM1 ELISA, cytokine-stimulated; actives raise or lower the signal. In short, it runs like this: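 Activity fitted in both directions relative to DMSO, with ELISA measurement of the surface marker on primary HUVEC (3C) at 24 h post-treatment; parallel SRB staining (0.1% SRB, TCA-fixed, 560 nm) flagged overt cytotoxicity.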

Assay [18] in a line: BSK_4H_Eotaxin3: BioMAP Diversity Plus: 4H Assay for Eotaxin 3 Biomarker Activity (AID 2283000).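 Note: CCL26 protein level quantified by ELISA in parallel with SRB cytotoxicity check.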 The settings on record: primary human endothelial cells (HUVEC); actives raise or lower the signal. Summed up: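 Chemicals were added to human umbilical vein endothelium cultures, and Eotaxin-3 was quantified by ELISA at 24 h. Values were derived by bidirectional fitting with DMSO serving as negative control and activity baseline.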

Read-out in assay [19]: Intercellular Adhesion Molecule 1 (ICAM1), ICAM1 (gene 3383)
Description: BSK_3C_ICAM1: BioMAP Diversity Plus: 3C Assay for Intercellular Adhesion Molecule 1 (ICAM1) Biomarker Activity (AID 2283003). The settings on record: primary human endothelial cells (HUVEC); actives raise or lower the signal. In short, it runs like this: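 ELISA readout of ICAM1 in human umbilical vein endothelial cells in the 3C system, taken 24 h post-dose. Gain or loss of signal versus DMSO was fitted in both directions, with SRB total-protein staining run in parallel.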

Assay [20] can be described thus: BSK_3C_Proliferation: Cell Proliferation Assessment in the BioMAP Diversity Plus: 3C Assay (AID 2283006). The settings on record: primary human endothelial cells (HUVEC). In short, it runs like this: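 Proliferation as total protein: sulforhodamine B (0.1%) stain of TCA-fixed subconfluent human umbilical vein endothelial cells, absorbance 560 nm, 48 h after dosing. Activity fitted in both directions against DMSO baseline.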

SMILES strings stand for the structures. Records with an inconclusive call do not appear. Active and inactive are the calls of the source. Rule for the calls, unless noted: active = hit-call score of the fitted dose curve at least 0.9, where 1 is the maximum; inactive = score below 0.9.

Nuclear receptor subfamily 1 group I member 2 (Homo sapiens), sequence (O75469 whole entry, looked up, the tested form may be a part): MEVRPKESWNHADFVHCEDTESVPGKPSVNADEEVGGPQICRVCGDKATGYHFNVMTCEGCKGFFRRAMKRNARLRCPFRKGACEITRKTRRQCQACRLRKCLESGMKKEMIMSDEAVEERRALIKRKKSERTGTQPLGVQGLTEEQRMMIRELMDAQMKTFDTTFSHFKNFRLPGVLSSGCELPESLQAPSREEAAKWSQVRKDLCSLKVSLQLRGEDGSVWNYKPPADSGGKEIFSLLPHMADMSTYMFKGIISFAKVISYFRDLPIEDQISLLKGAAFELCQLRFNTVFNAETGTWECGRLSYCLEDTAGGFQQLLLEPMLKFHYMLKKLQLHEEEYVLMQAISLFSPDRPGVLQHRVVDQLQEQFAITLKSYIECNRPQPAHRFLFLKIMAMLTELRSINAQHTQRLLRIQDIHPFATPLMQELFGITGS
human Peroxisome Proliferator-activated Receptor delta (PPARd), PPARD (gene 5467), sequence (Q03181 whole entry, looked up): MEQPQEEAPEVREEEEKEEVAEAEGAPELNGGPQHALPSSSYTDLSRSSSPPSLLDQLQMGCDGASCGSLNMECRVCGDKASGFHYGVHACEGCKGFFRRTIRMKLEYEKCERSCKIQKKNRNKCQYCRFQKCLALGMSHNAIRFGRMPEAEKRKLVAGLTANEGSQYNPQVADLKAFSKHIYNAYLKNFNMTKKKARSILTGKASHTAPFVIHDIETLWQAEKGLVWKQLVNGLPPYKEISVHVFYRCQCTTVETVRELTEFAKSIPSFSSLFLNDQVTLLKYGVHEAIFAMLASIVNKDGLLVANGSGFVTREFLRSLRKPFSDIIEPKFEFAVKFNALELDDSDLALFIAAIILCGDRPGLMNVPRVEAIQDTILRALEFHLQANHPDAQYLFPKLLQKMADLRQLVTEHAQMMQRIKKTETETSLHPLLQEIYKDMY
Cellular tumor antigen p53 (Homo sapiens), sequence (P04637 whole entry, looked up): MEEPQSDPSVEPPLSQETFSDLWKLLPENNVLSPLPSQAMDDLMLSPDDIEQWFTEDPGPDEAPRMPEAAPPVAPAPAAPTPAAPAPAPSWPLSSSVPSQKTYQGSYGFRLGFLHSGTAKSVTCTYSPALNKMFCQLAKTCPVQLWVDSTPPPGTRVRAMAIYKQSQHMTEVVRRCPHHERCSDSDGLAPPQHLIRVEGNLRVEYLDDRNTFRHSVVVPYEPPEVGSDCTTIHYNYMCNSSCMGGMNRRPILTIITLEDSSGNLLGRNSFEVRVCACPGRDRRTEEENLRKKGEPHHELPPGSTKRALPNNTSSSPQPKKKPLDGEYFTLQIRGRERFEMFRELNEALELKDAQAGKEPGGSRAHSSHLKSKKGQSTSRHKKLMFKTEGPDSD
human Retinoic Acid Receptor beta (RARb), RARB (gene 5915), sequence (P10826 whole entry, looked up): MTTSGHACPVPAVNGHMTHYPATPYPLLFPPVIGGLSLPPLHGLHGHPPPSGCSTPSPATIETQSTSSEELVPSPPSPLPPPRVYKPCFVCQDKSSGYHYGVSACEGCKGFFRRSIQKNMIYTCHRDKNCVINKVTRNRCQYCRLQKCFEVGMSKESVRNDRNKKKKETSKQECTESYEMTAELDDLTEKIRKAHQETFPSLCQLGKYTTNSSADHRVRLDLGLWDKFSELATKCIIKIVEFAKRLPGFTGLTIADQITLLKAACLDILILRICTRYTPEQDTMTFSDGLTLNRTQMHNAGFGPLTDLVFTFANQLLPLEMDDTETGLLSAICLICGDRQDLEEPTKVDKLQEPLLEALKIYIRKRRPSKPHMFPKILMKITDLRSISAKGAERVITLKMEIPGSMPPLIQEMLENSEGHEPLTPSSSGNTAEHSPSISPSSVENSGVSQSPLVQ
Myc proto-oncogene protein (Homo sapiens), sequence (P01106 whole entry, looked up): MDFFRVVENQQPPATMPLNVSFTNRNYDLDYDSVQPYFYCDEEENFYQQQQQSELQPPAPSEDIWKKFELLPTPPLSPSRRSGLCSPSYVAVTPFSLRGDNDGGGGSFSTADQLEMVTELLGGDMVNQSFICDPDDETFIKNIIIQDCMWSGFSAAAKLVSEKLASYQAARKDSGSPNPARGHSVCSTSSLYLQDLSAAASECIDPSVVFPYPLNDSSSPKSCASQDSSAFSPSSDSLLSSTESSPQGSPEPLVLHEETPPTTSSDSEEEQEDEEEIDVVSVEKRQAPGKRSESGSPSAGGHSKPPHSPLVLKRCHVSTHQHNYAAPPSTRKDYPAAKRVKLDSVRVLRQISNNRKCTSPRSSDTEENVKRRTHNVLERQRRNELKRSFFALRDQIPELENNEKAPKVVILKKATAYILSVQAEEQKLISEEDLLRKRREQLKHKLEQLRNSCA
human RAR-related Orphan Receptor beta (RORb), RORB (gene 6096), sequence (Q92753 whole entry, looked up, the tested form may be a part): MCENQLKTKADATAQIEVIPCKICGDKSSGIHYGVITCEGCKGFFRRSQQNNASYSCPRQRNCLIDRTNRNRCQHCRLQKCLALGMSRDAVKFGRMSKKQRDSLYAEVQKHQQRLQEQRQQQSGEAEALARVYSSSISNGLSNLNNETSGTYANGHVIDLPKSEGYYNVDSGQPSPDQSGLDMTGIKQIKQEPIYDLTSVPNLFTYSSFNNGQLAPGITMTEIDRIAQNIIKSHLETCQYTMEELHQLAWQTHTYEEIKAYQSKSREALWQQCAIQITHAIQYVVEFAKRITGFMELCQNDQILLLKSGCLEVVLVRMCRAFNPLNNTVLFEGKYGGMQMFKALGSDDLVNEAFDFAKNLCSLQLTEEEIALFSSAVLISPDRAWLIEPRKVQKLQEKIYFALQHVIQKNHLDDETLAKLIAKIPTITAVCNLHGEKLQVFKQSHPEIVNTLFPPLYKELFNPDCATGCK
human Retinoic Acid Receptor gamma (RARg), RARG (gene 5916), sequence (P13631 whole entry, looked up, the tested form may be a part): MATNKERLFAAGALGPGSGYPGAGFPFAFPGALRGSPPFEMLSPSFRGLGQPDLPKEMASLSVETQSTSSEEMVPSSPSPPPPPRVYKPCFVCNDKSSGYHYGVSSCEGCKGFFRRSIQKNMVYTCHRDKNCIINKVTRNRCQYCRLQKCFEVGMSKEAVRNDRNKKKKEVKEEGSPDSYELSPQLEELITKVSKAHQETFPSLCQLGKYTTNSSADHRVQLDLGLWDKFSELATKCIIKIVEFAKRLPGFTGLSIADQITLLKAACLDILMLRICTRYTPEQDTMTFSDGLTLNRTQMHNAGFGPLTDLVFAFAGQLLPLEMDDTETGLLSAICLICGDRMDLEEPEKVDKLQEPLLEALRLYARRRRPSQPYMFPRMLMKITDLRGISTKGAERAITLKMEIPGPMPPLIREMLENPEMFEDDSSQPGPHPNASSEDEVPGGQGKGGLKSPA
Retinoic acid receptor alpha (Homo sapiens), sequence (P10276 whole entry, looked up, the tested form may be a part): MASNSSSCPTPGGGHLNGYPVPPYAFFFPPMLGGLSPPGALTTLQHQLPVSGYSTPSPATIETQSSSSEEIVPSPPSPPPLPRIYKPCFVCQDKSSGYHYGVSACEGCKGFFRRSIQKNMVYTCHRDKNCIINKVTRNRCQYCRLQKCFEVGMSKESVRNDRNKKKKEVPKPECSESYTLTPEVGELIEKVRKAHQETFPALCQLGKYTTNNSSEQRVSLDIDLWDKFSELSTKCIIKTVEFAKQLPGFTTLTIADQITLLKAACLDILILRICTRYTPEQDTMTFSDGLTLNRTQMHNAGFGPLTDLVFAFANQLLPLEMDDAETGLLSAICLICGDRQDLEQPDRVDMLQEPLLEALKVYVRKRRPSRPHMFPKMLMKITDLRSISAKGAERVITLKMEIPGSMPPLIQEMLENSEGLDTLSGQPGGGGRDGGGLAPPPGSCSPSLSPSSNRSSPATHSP
human Peroxisome Proliferator-activated Receptor alpha (PPARa), PPARA (gene 5465), sequence (Q07869 whole entry, looked up, the tested form may be a part): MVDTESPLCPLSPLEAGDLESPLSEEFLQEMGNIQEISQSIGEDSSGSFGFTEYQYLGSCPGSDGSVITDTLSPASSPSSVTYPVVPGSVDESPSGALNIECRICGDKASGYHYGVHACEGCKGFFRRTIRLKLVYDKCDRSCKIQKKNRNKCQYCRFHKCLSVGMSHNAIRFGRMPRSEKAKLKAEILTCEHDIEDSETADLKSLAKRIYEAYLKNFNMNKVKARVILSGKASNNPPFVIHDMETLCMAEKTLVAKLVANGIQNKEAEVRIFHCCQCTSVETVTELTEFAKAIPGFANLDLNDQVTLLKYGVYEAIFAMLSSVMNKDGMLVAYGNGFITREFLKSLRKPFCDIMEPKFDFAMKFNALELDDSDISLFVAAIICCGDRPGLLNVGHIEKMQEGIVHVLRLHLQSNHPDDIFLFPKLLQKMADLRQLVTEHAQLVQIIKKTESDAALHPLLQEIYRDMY
Peroxisome proliferator-activated receptor gamma (Homo sapiens), sequence (P37231 whole entry, looked up, the tested form may be a part): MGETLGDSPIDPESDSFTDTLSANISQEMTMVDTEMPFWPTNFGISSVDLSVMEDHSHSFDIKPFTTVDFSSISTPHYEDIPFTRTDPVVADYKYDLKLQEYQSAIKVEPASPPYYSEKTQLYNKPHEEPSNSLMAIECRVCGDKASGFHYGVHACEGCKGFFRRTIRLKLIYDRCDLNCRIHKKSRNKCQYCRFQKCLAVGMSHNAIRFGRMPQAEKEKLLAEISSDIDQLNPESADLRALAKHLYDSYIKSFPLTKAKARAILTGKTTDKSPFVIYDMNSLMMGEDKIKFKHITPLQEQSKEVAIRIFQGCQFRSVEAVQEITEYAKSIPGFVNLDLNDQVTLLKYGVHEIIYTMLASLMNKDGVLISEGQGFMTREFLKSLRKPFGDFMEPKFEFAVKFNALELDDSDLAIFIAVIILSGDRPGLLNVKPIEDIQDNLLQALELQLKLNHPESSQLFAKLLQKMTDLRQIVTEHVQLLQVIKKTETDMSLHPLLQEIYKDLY

For the compound `O=C1CCCC1`, the result in [1], in assay [2], in assay [3], in assay [4], in assay [5] and in assay [6] was inactive. Further, the compound was called inactive in assay [7], in assay [8], in assay [9] and in assay [10].
For `ON(Cc1ccccc1)Cc1ccccc1`, the result in [1], in [2], in assay [3], in assay [4], in assay [5] and in assay [6] was inactive. Further, the compound was called inactive in [11] and in assay [9].
On to `CC(CC=O)CCCC(C)(C)O` (stereo not drawn), for which the call in [1], in assay [2], in assay [3], in assay [4], in assay [5] and in assay [12] was inactive. In addition, the outcome in [11], in assay [13] and in assay [10] was inactive.
Consider `C=C(C)c1cccc(C(C)(C)N=C=O)c1`, for which the outcome in assay [1], in assay [2], in assay [3], in assay [4], in assay [5] and in [6] was inactive. In addition, the compound was called inactive in [7] and in assay [9]. In assay [14], the AC50 was 0.0915 µM (active).
`CCCCCCCC(C)=O`: the result in assay [1], in assay [2], in assay [3], in assay [4], in assay [5] and in assay [6] was inactive. In addition, the compound was classed as inactive in [11], in [14] and in assay [9].
Turning to `CC(=O)OCC(=O)[C@@]12N=C(C)O[C@@H]1C[C@H]1[C@@H]3CCC4=CC(=O)C=C[C@]4(C)[C@H]3[C@@H](O)C[C@@]12C`, the compound was called inactive in assay [1], in assay [2], in assay [3], in [4], in [5] and in assay [6]. In addition, the compound was classed as inactive in assay [11] and in assay [14].
As to `O=c1c2ccccc2oc2ccccc12`, the compound was called inactive in [1], in [2], in assay [3], in [5], in assay [16] and in assay [17]. Moreover, the result in assay [18], in assay [12], in assay [19], in assay [7], in assay [8] and in assay [20] was inactive. Also, in [9], the compound was classed as inactive. Also, the values for the AC50 in [4], in assay [15] and in assay [14] were 26.9 µM (active), 3.97 µM (active) and 27.3 µM (active), respectively.
For the compound `C=CC(=O)NC(C)(C)CS(=O)(=O)O`, the compound was classed as inactive in assay [1], in assay [2], in [3], in assay [4], in [5] and in [6]. Also, the result in assay [8], in assay [13] and in assay [10] was inactive.
